# Out of some 69,000 compounds screened, about 1,000 (1.4%) showed an effect of 50% or more. The sample holds strong results, similar compounds and a random draw of the others, so the mix is not that of the screen.
# System: Leishmania donovani
# Assay: Leishmania intramacrophage assay
# Format: functional, organism-based
# Design: scale not given: in the data most compounds retested in dose-response had high values
structure (smiles),measurement,setting,value
CC(C)C[C@@H](N)C(=O)N(C)Cc1csc(C(C)C)n1,Percent Effect,"30.3 µM, […]",18.19%
CC(C)c1nc(CN(C)C(=O)C(O)c2ccc(Cl)cc2)cs1 (stereo not given),Percent Effect,"30.3 µM, […]",-6.394%
CC(C)c1nc(CN(C)C(=O)[C@H](N)Cc2ccc(Cl)cc2)cs1,Percent Effect,"30.3 µM, […]",64.25%
CN1CCN(C(=O)CC2CCN(CCc3ccccn3)CC2)CC1,Percent Effect,"30 µM, 30.03 µM",28.67%
COC[C@@H]1CCCN1C(=O)c1cc(-c2cccc(OC)c2)n[nH]1,Percent Effect,"30.3 µM, […]",15.97%
O=C(CCCn1cnc2ccccc2c1=O)Nc1nc[nH]n1,Percent Effect,"30.3 µM, […]",-11.87%
CC(C)c1ccc(S(=O)(=O)N2CSCC2C(=O)NCC(F)(F)F)cc1 (stereo not given),Percent Effect,30 µM,31.97%
CC(C)CCCNC(=O)Nc1ccc(C(N)=O)c(Cl)c1,Percent Effect,30 µM,-4.358%
O=C(CC1CC1)N1CCC2(CC1)CN(c1ncccn1)CCO2,Percent Effect,"30 µM, 30.03 µM",2.315%
CC1COC2(CCN(C(=O)Cc3ccncc3)CC2)C1.O=C(O)C(F)(F)F (stereo not given),Percent Effect,"30.3 µM, […]",9.251%
Cn1cc(C2COC3(CCN(C(=O)Cc4ccccc4)CC3)C2)cn1 (stereo not given),Percent Effect,"30.3 µM, […]",7.925%
O=C(Cc1ccncc1)N1CCC2(CC1)CC(c1ccccc1)CO2.O=C(O)C(F)(F)F (stereo not given),Percent Effect,"30.3 µM, […]",68.9%
O=C(Cc1ccccn1)N1CCC2(CC1)CN(c1ncccn1)CCO2.O=C(O)C(F)(F)F.O=C(O)C(F)(F)F,Percent Effect,"30.3 µM, […]",12.21%
O=C(Cc1ccccc1)N1CCC2(CC1)CN(c1ncccn1)CCO2,Percent Effect,"30.3 µM, […]",60.82%
OCC1(NCc2cnc(-c3ccccn3)s2)CCOCC1,Percent Effect,"30.3 µM, […]",-4.185%
CNC(=O)NCC(=O)N(C)C(c1ccc(Cl)cc1)c1cccnc1 (stereo not given),Percent Effect,"30.3 µM, […]",-0.8032%
CN(Cc1cncnc1)[C@H]1CN(C(=O)c2ccc[nH]2)[C@@H]2CCCO[C@@H]21,Percent Effect,"30.3 µM, […]",13.74%
CCCc1n[nH]c(C2CN(C(=O)CCCn3ccnc3)CCO2)n1 (stereo not given),Percent Effect,"30.3 µM, […]",48.09%
CCCc1n[nH]c(C2CN(C(=O)CCCn3ccnc3C)CCO2)n1 (stereo not given),Percent Effect,"30.3 µM, […]",52.76%
CCCc1n[nH]c(C2CN(C(=O)CCCn3cccn3)CCO2)n1 (stereo not given),Percent Effect,"30 µM, 30.03 µM",8.129%
CCCC(=O)NCC(=O)Nc1cc(F)ccc1SCC(F)F,Percent Effect,"30.3 µM, […]",-46.76%
CN(C)C(=O)CN1C[C@@H]2CC[C@H](C1)N(C(=O)CCCn1cncn1)C2,Percent Effect,"30.3 µM, […]",3.091%
CC(C)(C)n1nnnc1CN(Cc1ccccc1)Cc1ccc(Cl)cc1,Percent Effect,"30.3 µM, […]",73.63%
CC(C)(C)n1nnnc1CN(Cc1ccccc1)Cc1ccccc1Cl,Percent Effect,"30.3 µM, […]",-43.37%
CC(C)(C)n1nnnc1CN(CCc1ccccc1)Cc1ccccc1,Percent Effect,"30.3 µM, […]",46.18%
CCC(CNC(=O)c1ccccc1OC)N1CCc2ccccc2C1 (stereo not given),Percent Effect,"30.3 µM, […]",6.323%
CC(C)OCCCNC(=O)CS(=O)(=O)Cc1ccc(Cl)cc1,Percent Effect,30 µM,-19.7%
COCC(=O)N1CCN(Cn2nc(C)c(Br)c2C)CC1,Percent Effect,"30.3 µM, […]",52.22%
COC(=O)N1CCCN(Cn2nc(C)c(Br)c2C)CC1,Percent Effect,"30.3 µM, […]",-25.9%
CCC(=O)N1CCCN(Cn2nc(C)c(Br)c2C)CC1,Percent Effect,"30.3 µM, […]",-2.566%
Cc1ccn(Cc2nc(C(C)OCC(C)C)no2)c(=O)c1 (stereo not given),Percent Effect,"30.3 µM, […]",4.888%
Cc1[nH]ccc1C(=O)N1CCC2(CC1)c1nc[nH]c1CCN2CC(C)C,Percent Effect,"30.3 µM, […]",14.63%
COc1cccc(C(O)CNC(=O)CC2CCCCC2)c1 (stereo not given),Percent Effect,"30.3 µM, […]",-1.709%
CN1CCC(NCC(O)c2cccc(OCc3ccccc3)c2)CC1 (stereo not given),Percent Effect,"30.3 µM, […]",100.4%
CCN1CCC(CC(=O)NCC(O)c2cccc(OC)c2)CC1 (stereo not given),Percent Effect,"30.3 µM, […]",23.15%
OC(CNC1CCOCC1)c1cccc(OCc2ccccc2)c1 (stereo not given),Percent Effect,"30.3 µM, […]",10.21%
OC(CNC1CCSCC1)c1cccc(OCc2ccccc2)c1 (stereo not given),Percent Effect,"30.3 µM, […]",77.88%
c1ccc(COc2cccc(CNC3CCc4ncnn4C3)c2)cc1 (stereo not given),Percent Effect,30 µM,-0.9201%
CN(Cc1cnn(C)c1)C(=O)Cc1ccc2c(c1)OCCO2,Percent Effect,"30.3 µM, […]",1.956%
COCCCN(C)C1CCCN(Cc2noc(C)n2)C1 (stereo not given),Percent Effect,"30 µM, 30.03 µM",26.31%
Cc1nc(CN(C)C2CCN(Cc3cccc4c3OCCO4)C2)no1 (stereo not given),Percent Effect,30 µM,6.673%
Cn1ccnc1CCNC(=O)NCCC1CCCCO1 (stereo not given),Percent Effect,"30.3 µM, […]",11.89%
O=C(C1CCOC1)N1C[C@H]2CN(c3ccccc3)C(=O)[C@H]2C1 (stereo not given in full),Percent Effect,"30.3 µM, […]",6.072%
CCc1ncncc1C(=O)NCCN1CCC(C)CC1,Percent Effect,"30 µM, 30.03 µM",18.33%
CC1CCN(CCNC(=O)c2cncnc2C(C)C)CC1,Percent Effect,"30 µM, 30.03 µM",11.52%
Cc1ncncc1C(=O)NCCN1CCC(C)CC1,Percent Effect,"30.3 µM, […]",57.89%
Cn1cnnc1C1CCCN(C(=O)NCCOc2ccccc2)C1 (stereo not given),Percent Effect,"30 µM, 30.03 µM",2.584%
CCc1nc(C2CCCN2C(=O)CCc2cscn2)no1 (stereo not given),Percent Effect,30 µM,-30.43%
CCN(Cc1cccc(Cl)c1)Cc1ncc(C(C)(C)C)o1,Percent Effect,"30.3 µM, […]",12.9%
Cc1cccc(CN(Cc2ccccn2)Cc2ncc(C(C)(C)C)o2)c1,Percent Effect,"30.3 µM, […]",68.09%
Cc1cccc(CN(Cc2ccccn2)S(=O)(=O)N(C)C)c1,Percent Effect,"30.3 µM, […]",9.457%
Cc1ccc(F)c(C(=O)N2C[C@@H](C(=O)O)[C@H](c3ccncc3)C2)c1Cl,Percent Effect,"30.3 µM, […]",16.35%
O=S1(=O)CCC(c2nc(-c3cccc(Br)c3)no2)C1 (stereo not given),Percent Effect,"30.3 µM, […]",2.793%
COCCN(Cc1cnn(C)c1)CC1CCOC1 (stereo not given),Percent Effect,"30.3 µM, […]",-5.95%
COCCN(Cc1cnn(C)c1)CC1CCN(C(C)C)CC1,Percent Effect,"30.3 µM, […]",53.86%
COCCN(Cc1cnn(C)c1)Cc1ccc(C)o1,Percent Effect,"30.3 µM, […]",22%
c1ccc2c(N3CCCC3Cn3cccn3)ncnc2c1 (stereo not given),Percent Effect,"30 µM, 30.03 µM",38.82%
Cc1nccn1CC1CCCN1S(=O)(=O)Cc1ccccc1F (stereo not given),Percent Effect,"30 µM, 30.03 µM",17.08%
COCc1noc(-c2cc(Cl)c3c(c2)OCO3)n1,Percent Effect,"30.3 µM, […]",-15.75%
O=C(CCn1c(=O)oc2ccccc21)NCC(O)c1ccc(F)c(F)c1 (stereo not given),Percent Effect,"30.3 µM, […]",41.71%
O=C(CCn1c(=O)oc2ccccc21)NCC(O)c1ccc(Cl)cc1 (stereo not given),Percent Effect,"30.3 µM, […]",46.94%
O=C(CCn1c(=O)oc2ccccc21)NCC(O)c1ccccc1 (stereo not given),Percent Effect,"30.3 µM, […]",50.97%
OC1=C2C(=Nc3n[nH]c(O)c3C2c2ccccc2Cl)CCC1 (stereo not given),Percent Effect,"30.3 µM, […]",11.34%
CN(C)c1cncc(C2CCN(CCO)CC2)n1,Percent Effect,"30 µM, 30.03 µM",34.76%
COCC(=O)N1Cc2nccn2CC(CN(C)Cc2cccnc2)C1 (stereo not given),Percent Effect,"30.3 µM, […]",24.51%
CCC(=O)N1Cc2nccn2CC(CN(C)Cc2cccnc2)C1.O=C(O)C(F)(F)F.O=C(O)C(F)(F)F (stereo not given),Percent Effect,"30 µM, 30.03 µM",14.09%
CN(Cc1cccnc1)CC1CN(C(N)=O)Cc2nccn2C1 (stereo not given),Percent Effect,"30.3 µM, […]",59.79%
NC(=O)CCn1cc(CNCCCc2ccccc2O)c2ccccc21,Percent Effect,"30.3 µM, […]",30.89%
Cc1ccsc1CNCC1CCCN1c1cccnn1 (stereo not given),Percent Effect,30 µM,29.66%
CC(C)N1CCC2(CCCN(Cc3ccc(F)cc3)C2=O)C1 (stereo not given),Percent Effect,"30.3 µM, […]",12.06%
CCCc1cc(N2CCC(N[C@H]3CC[C@H](O)CC3)CC2)nc(C)n1,Percent Effect,"30.3 µM, […]",8.442%
Cc1nn(C)c2cn(CC(=O)N3CCN(c4ccccc4)CC3)nc12,Percent Effect,"30.3 µM, […]",30.49%
CN1CCN(c2ccccc2NC(=O)c2ccco2)CC1,Percent Effect,"30.3 µM, […]",13.32%
CN1CCN(c2ccc(Cl)cc2NC(=O)c2ccco2)CC1,Percent Effect,"30.3 µM, […]",18.57%
CN1CCN(c2ccc(Br)cc2NC(=O)c2ccco2)CC1,Percent Effect,"30.3 µM, […]",53.58%
Cc1ccc(C(=O)O)cc1-c1cccc2c1CCNC2,Percent Effect,"30.3 µM, […]",17.04%
O=C(c1ccnnc1)N1C[C@H](OCC2CC2)[C@H]2COC[C@H]21,Percent Effect,"30.3 µM, […]",15.2%
CCOc1ccc(Cl)c(C(=O)NC(C(N)=O)c2ccccc2)n1 (stereo not given),Percent Effect,"30.3 µM, […]",28.97%
Cc1cccc(CN2C(=O)CC[C@@H]3[C@H]2CCN3Cc2ccc(C)s2)n1.O=C(O)C(F)(F)F.O=C(O)C(F)(F)F,Percent Effect,"30 µM, 30.03 µM",7.01%
Cc1ccc(-n2ncc3c2CCCC3N)cc1C (stereo not given),Percent Effect,"30.3 µM, […]",72.93%
NC1CCCc2c1cnn2-c1cc(F)cc(F)c1 (stereo not given),Percent Effect,"30.3 µM, […]",-4.914%
CC(C)(C)c1ccc(-n2ncc3c2CCCC3N)cc1 (stereo not given),Percent Effect,"30.3 µM, […]",27.02%
Cc1cc(C)cc(-n2ncc3c2CCCC3N)c1 (stereo not given),Percent Effect,"30.3 µM, […]",79.9%
Cc1ccc(-n2ncc(C(=O)N(C)C3CCN(C)CC3)c2N)cc1C,Percent Effect,"30.3 µM, […]",14.5%
CN(C)S(=O)(=O)NC1CCCc2c1cnn2-c1ccc(C(C)(C)C)cc1 (stereo not given),Percent Effect,"30.3 µM, […]",27.24%
O=C(O)C(F)(F)F.c1cnc(NCc2nnn3c2CN(Cc2ccsc2)CCC3)nc1,Percent Effect,"30.3 µM, […]",-35.49%
Cc1ccc(OCCNc2cccc(C(=O)N3CCOCC3)c2)cc1,Percent Effect,"30.3 µM, […]",19.35%
CC(=O)NCc1cccc(-n2ccnc2-c2cccc(C(=O)O)c2)c1,Percent Effect,"30.3 µM, […]",-4.637%
CC(C)C(NC(=O)c1ccccc1F)C(=O)Nc1cnn(C)c1 (stereo not given),Percent Effect,"30.3 µM, […]",14.78%
Cc1ccc(-c2cc(C(=O)NCCN3CCCS3(=O)=O)[nH]n2)cc1,Percent Effect,30 µM,-10.89%
CC(C)c1nc(C2CCCN(C(=O)CCCn3ccnc3)C2)no1 (stereo not given),Percent Effect,30 µM,30.47%
NC(=O)C1CCCN1C1CCN(C(=O)c2ccc3c(c2)OCO3)CC1 (stereo not given),Percent Effect,"30.3 µM, […]",5.65%
COc1ccc(NCc2nc(=O)n(CCC(C)C)[nH]2)cc1,Percent Effect,"30 µM, 30.03 µM",11.21%
O=C(Cc1cccc(F)c1)NCCNCc1ccc2c(c1)CCO2,Percent Effect,"30 µM, 30.03 µM",29.87%
O=c1[nH]c2nc(NC3CC3)ncc2c(=O)n1-c1ccc(F)cc1,Percent Effect,"30.3 µM, […]",24.05%
O=c1[nH]c2nc(NCC3CCCO3)ncc2c(=O)n1-c1ccc(F)cc1 (stereo not given),Percent Effect,"30.3 µM, […]",51.53%
O=c1[nH]c2nc(NCC3CCCO3)ncc2c(=O)n1-c1cccc(F)c1 (stereo not given),Percent Effect,"30.3 µM, […]",20.13%
O=C(c1cc(C2CCCCN2CCO)n[nH]1)N1CCOCC1.O=CO (stereo not given),Percent Effect,"30.3 µM, […]",-5.533%
COc1ccccc1CN(Cc1cccc(C)c1)C(=O)[C@@H](N)CC(=O)O,Percent Effect,"30.3 µM, […]",13.42%
CN[C@@H](C)C(=O)N(Cc1cccc(C)c1)Cc1ccccc1OC,Percent Effect,"30.3 µM, […]",82.29%
COCC(=O)N(Cc1cccc(C)c1)Cc1ccccc1OC,Percent Effect,"30.3 µM, […]",40.9%
CC1CN(C(=O)C2(c3cccc(F)c3)CCOCC2)CCO1 (stereo not given),Percent Effect,"30.3 µM, […]",18.33%
Cc1ccccc1C(=O)NCCCN1CCc2ccccc2C1,Percent Effect,30 µM,9.574%
O=C(NCCCN1CCc2ccccc2C1)c1ccccc1Br,Percent Effect,30 µM,36.73%
O=C(NCCCN1CCc2ccccc2C1)c1ccccc1Cl,Percent Effect,30 µM,53%
